# Assay outcomes: PubChem BioAssay, National Center for Advancing Translational Sciences (NCATS)
# HP1b binding inh: blocks HP1-beta chromodomain binding to methylated histone tails; P83916; hit rate 0.56% among 390,000; AID 540317; AlphaScreen HP1-beta / biotin-H3K9me3 peptide binding; Potency, µM (titrated, usually from 114 µM), for the others: top-dose activity change, negative = inhibition, most hits filed as inhibitors; also: nearly all actives have a fitted effect of over 70% in size
#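 Compound inhibition of the preformed complex between 50 nM HP1-beta and 50 nM biotinylated H3K9me3 peptide was read by AlphaScreen. Buffer was PBS pH 7.4 with 0.01% Tween-20. Incubations ran 30 min at room temperature, with 10 ug/mL donor/acceptor beads.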
# JMJD2A Tudor inh: blocks the human JMJD2A Tudor domain; Potency, µM (titrated, usually from 114 µM), for the others: top-dose activity change, negative = inhibition, usual class: inhibitors; AID 504339; hit rate 4.4% among 390,000; AlphaScreen JMJD2A-Tudor / H3K4me3 peptide binding; O75164; also: % is scaled to controls: 0 for no effect and ±100 for the full control effect; nearly all actives have a fitted effect of over 50% in size
# BAZ2B inh: blocks human BAZ2B. hit rate 4.4% among 360,000. Q9UIF8. AlphaScreen BAZ2B-H3K14Ac peptide displacement. Potency, µM (series often up to 114 µM), for the others: at the highest dose activity change, negative = inhibition, usual class: inhibitors; also: % is scaled to controls: 0 for no effect and ±100 for the full control effect; nearly all actives have a fitted effect of over 60% in size
#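 AlphaScreen luminescence quantifies BAZ2B engagement of H3K14Ac peptide; the protein and biotinylated peptide are both at 50 nM final, buffer PBS pH 7.4 with 0.01% Tween-20, all steps at room temperature.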
# G9a inh: blocks human histone lysine methyltransferase G9a; hit rate 8.8% among 350,000; AID 504332; Potency, µM (doses to about 102 µM), for inactives: at the highest dose activity, negative = inhibition, usual class: inhibitors; G9a H3K9 monomethylation, AlphaScreen, 2 h; also: % is scaled to controls: 0 for no effect and ±100 for the full control effect; nearly all actives have a fitted effect of over 75% in size
#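 AlphaScreen read-out: biotin-H3K9 peptide (500 nM) methylation by 20 nM enzyme with 20 uM SAM, 2 h at room temperature after 15 min compound preincubation; anti-monomethyl H3K9 antibody plus donor/acceptor beads, 10 min dark.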
# GLS inh: blocks human kidney-isoform glutaminase activity; GLS enzymatic activity, qHTS titration; O94925; Potency, µM (series often up to 45.5 µM), inactives show top-dose activity change, negative = inhibition, hits mostly inhibitors; AID 624170; hit rate 0.21% among 410,000; also: % is scaled to controls: 0 for no effect and ±100 for the full control effect
#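 hKGA in 45 mM KH2PO4 pH 8.2, 0.02% Tween-20 with pin-transferred compounds; 1 mM L-glutamine (stock) plus glutamate oxidase/HRP/Amplex Red coupling added. Fluorescence read initially and after 30 min at RT.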
# Active calls of the source: *; u = inconclusive; x = no result shown; ! = not confirmed by another sample; [ ] = another dose, or the depositor's remark. Compounds with a hit are over-represented: about 10% of the library has one in this group of screens. Calls follow the shape of the dose curve; as a rule, active = well fitted curve in the direction sought with a large enough effect; inconclusive = small, poorly fitted or top-dose-only effect, or another doubt; inactive = no such curve, though single readings can be large; an effect the other way counts as inactive or inconclusive. Potency is read from the fitted curve at half-maximal effect.
SMILES,HP1b binding inh,JMJD2A Tudor inh,BAZ2B inh,G9a inh,GLS inh
CCCOc1ccc(CNC(=O)C2CCN(c3nc4ccccc4nc3C(F)(F)F)CC2)cc1,15.1%,1.3%,-0.4%,-1.8%[59 µM],1.7%
CN1CCN(/N=C/c2ccc(Br)cc2)CC1,21.4%,-32.9%,11.7%,u,-8.1%
Cc1ccn2c(Nc3ccccc3)c(-c3ccccn3)nc2c1,27.4%,50.1µM*,20µM*,42.4%[59 µM],-27.0%
CCOC(=O)C1CCCN(C2=C(NS(=O)(=O)c3ccc(Br)cc3)C(=O)c3ccccc3C2=O)C1 (configuration not stated),10µM*,10µM*,8.91µM*,x,14.3%
C=CCN1C=CC(=O)[C@@H](O)[C@H]1c1ccccc1Br,34.0%,4.3%,x,x,-2.1%
Cc1c(Cc2ccc3c(c2)OCO3)sc(NC(=O)c2cccc3ccccc23)c1C(N)=O,u,u,u,7.08µM*,-18.3%
CN(C)c1ccc(N=Nc2cccc3ccoc23)cc1,17.8µM*,25.1µM*,5.62µM*,6.31µM*,7.2%
COc1cc(C(=O)NCc2ccc3c(c2)CCN3C(=O)c2ccncc2)cc(OC)c1OC,5.5%,-8.0%,-2.5%,1.0%[59 µM],4.5%
COc1ccc(C(=O)CSc2nnc(NC(=O)C3CC(=O)N(c4ccccc4)C3)s2)cc1 (configuration not stated),35.6%,2.0%,8.0%,44.7µM*,0.2%
CCN(CC)c1cc(C)c2cc(NC(=O)/C=C/c3cc(OC)c(OC)c(OC)c3)ccc2n1,-8.3%,u,u,u,0.9%
O=C(c1csnn1)N1CCC2(CC1)CCN(c1ccncc1)CC2,x,x,x,5.2%[12.7 µM],x
COc1cc(-c2csc(CCn3nc(C)cc3C)n2)cc(OC)c1OC,-8.9%,-25.1%,-35.1%,31.6µM*,2.1%
O=C(Cn1cncn1)N/N=C/c1ccccc1Cl,26.7%,-11.3%,-3.9%,16.4%[12.7 µM],-9.9%
CCc1ccc2oc(C(=O)N(Cc3ccc(N(C)C)cc3)Cc3ccco3)c(C)c2c1,u,17.8µM*,8.91µM*,10µM*,-8.0%
CC1(C)CC2(C)Nc3ccccc3N2C(=S)N1 (configuration not stated),15.7%,-14.3%,-9.0%,5.6%[59 µM],14.6%
COC(=O)c1[nH]c(C)c(/C(O)=C2\C(=O)C(=O)N(CCCN3CCOCC3)C2c2ccccn2)c1C (configuration not stated),35.7%,u,50.1µM*,u,-1.8%
COc1ccc(N(C(=O)Cc2cccs2)C2C=CS(=O)(=O)C2)cc1 (configuration not stated),12.5%,-25.1%,u,6.5%,0.8%
COc1ccc(NC(=O)c2nc3nc(C)cc(C(F)F)n3n2)c(C)c1,31.8%,-1.0%,0.4%,-13.8%[59 µM],-9.6%
O=C(NCc1ccc(F)cc1)c1ccc(S(=O)(=O)N2CCCCC2)cc1,41.0%,7.4%,-3.1%,19.7%[12.7 µM],1.6%
Nc1cc(-c2ccccc2)nn1S(=O)(=O)c1ccc(Br)cc1,32.3%,-29.7%,-6.7%,50.1µM*,8.7%
CCOC(=O)C(C#N)=C1CCN(Cc2ccccc2)CC1,28.0%,-11.3%,-15.4%,u,17.9%
Cc1ccc2nc3c(c(N)c2c1)CCN3c1ccccc1,u,0.794µM*,56.2µM*,17.8µM*,14.0%
COCC(C)n1c(C)cc(C(=O)COC(=O)c2cc(=O)[nH]c3ccccc23)c1C (configuration not stated),u,u,x,x,3.1%
FC(F)Oc1ccc(-c2csc(NNC3=NCCCCC3)n2)cc1,u,u,u,12.6µM*,u
Fc1ccc(N2CCN(Cc3cn[nH]c3-c3ccccc3)CC2)cc1,-16.6%,-35.1%,-25.3%,70.8µM*,0.8%
SMILES,HP1b binding inh,JMJD2A Tudor inh,BAZ2B inh,G9a inh,GLS inh
CCCc1nc2nc(C)c(NS(=O)(=O)c3ccc([N+](=O)[O-])cc3)c(=O)n2[nH]1,52.5%,-4.9%,5.8%,79.4µM*,22.9%
Fc1ccc(-c2[nH]ncc2CN2CCN(c3ccc(F)cc3)CC2)cc1,-12.9%,-28.5%,-38.6%,u,-21.9%
COc1ccc2cc3cc(C(=O)N4CCN(c5ccccc5F)CC4)oc3nc2c1,17.8%,-29.0%,x,-18.8%[59 µM],2.2%
CCC(=O)Nc1nnc(S(=O)(=O)N2CCCCCC2)s1,u,11.2µM*!,7.08µM*!,10µM*!,3.0%
COc1ccccc1/C=C/C(=O)NCC(=O)N/N=C/c1ccc(C)o1,16.5%,-14.8%,-1.2%,44.7µM*,0.8%
O=C(O)CCC(=O)N1CCN(S(=O)(=O)c2ccc3ccccc3c2)CC1,30.4%,6.3%,-10.0%,-7.7%,-7.3%
